Experimental data as given in PubChem BioAssay (EPA / NIEHS).
Results filed as inconclusive are left out. Active and inactive are the calls of the source. How the source made its calls: active means hit-call score of the fitted dose curve at least 0.9, where 1 is the maximum; inconclusive means response in the unintended direction; inactive means score below 0.9.

Read-out: Cytochrome P450 2B6 (Homo sapiens) (UniProt P20813)
Experiment: CLD_CYP2B6_6hr: CellzDirect (CLD) Gene Expression Assay for xenobiotic metabolism (CYP2B6) at 6 hours (AID 2283677);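 further: actives raise CYP2B6 transcript above DMSO baseline so AC50 marks an inducer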
In short: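 Primary human hepatocytes dosed with chemicals at multiple concentrations, vehicle 0.2% DMSO; CYP2B6 mRNA induction measured 6 h after dosing by quantitative nuclease protection assay with chemiluminescence, gain of signal fitted relative to DMSO.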

| Compound | outcome | AC50 |
| --- | --- | --- |
| O=C(O)C(F)(F)C(F)(F)C(F)(F)C(F)(F)C(F)(F)C(F)(F)C(F)(F)F | inactive |  |
| CCS(=O)(=O)c1cccnc1S(=O)(=O)NC(=O)Nc1nc(OC)cc(OC)n1 |  | 11.3 µM (active) |
| CCOc1nc(NC)nc(NC(=O)NS(=O)(=O)c2ccccc2C(=O)OC)n1 | inactive |  |
| CCC(C)(C)C(=O)OC1=C(c2ccc(Cl)cc2Cl)C(=O)OC12CCCCC2 | inactive |  |
| CCOC1Oc2ccc(OS(C)(=O)=O)cc2C1(C)C (centres undefined) |  | 2.55 µM (active) |
| Clc1ccccc1-c1nnc(-c2ccccc2Cl)nn1 |  | 0.0004 µM (active) |
| C#CCN1C(=O)COc2cc(F)c(N3C(=O)C4=C(CCCC4)C3=O)cc21 |  | 0.301 µM (active) |
| COP(=S)(OC)Oc1ccc(SC)c(C)c1 |  | 4.74 µM (active) |
| CC[C@H](C)[C@H]1O[C@]2(C=C[C@@H]1C)C[C@@H]1C[C@@H](C/C=C(\C)[C@@H](O[C@H]3C[C@H](OC)[C@@H](O[C@H]4C[C@H](OC)[C@@H](O)[C@H](C)O4)[C@H](C)O3)[C@@H](C)/C=C/C=C3\CO[C@@H]4[C@H](O)C(C)=C[C@@H](C(=O)O1)[C@]34O)O2 (tested in a mixture with another compound) | inactive |  |
| COc1nn(CSP(=S)(OC)OC)c(=O)s1 |  | 2.94 µM (active) |
| CC(C)(C)C(O)C(Oc1ccc(Cl)cc1)n1cncn1 (centres undefined) |  | 0.656 µM (active) |
| CCOCN(C(=O)CCl)c1c(C)cccc1CC |  | 1.66 µM (active) |
| O=[N+]([O-])c1c(Cl)c(Cl)c(Cl)c(Cl)c1Cl |  | 20 µM (active) |
| CC(C)OC(=O)Nc1cccc(Cl)c1 |  | 6.86 µM (active) |
| COP(=O)(OC)OC=C(Cl)Cl |  | 1.89 µM (active) |
| ClC1C(Cl)C(Cl)C(Cl)C(Cl)C1Cl (centres undefined) |  | 1.43 µM (active) |
| N#Cc1c(Cl)c(Cl)c(Cl)c(C#N)c1Cl |  | 20 µM (active) |
| O=S1OCC2C(CO1)C1(Cl)C(Cl)=C(Cl)C2(Cl)C1(Cl)Cl (centres undefined) |  | 1.24 µM (active) |
| CCC(C)Nc1c([N+](=O)[O-])cc(C(C)(C)C)cc1[N+](=O)[O-] (centres undefined) |  | 1.53 µM (active) |
| CCN(CC)C(=O)SCc1ccc(Cl)cc1 |  | 1.84 µM (active) |
| CC(C)N(C(=O)COc1nnc(C(F)(F)F)s1)c1ccc(F)cc1 |  | 14.7 µM (active) |
| CC(C)(C)C(O)/C(=C\c1ccc(Cl)cc1Cl)n1cncn1 (centres undefined) |  | 0.733 µM (active) |
| CCCN(CCC)c1c([N+](=O)[O-])cc(C(F)(F)F)cc1[N+](=O)[O-] |  | 1.27 µM (active) |
| COC(=O)c1ccccc1S(=O)(=O)NC(=O)Nc1nc(C)nc(OC)n1 | inactive |  |
